Test [1] concerns the target Paired box protein Pax-6 (Homo sapiens) (UniProt P26367). The experiment in a line: ATG_Pax6_CIS: Attagene CIS-FACTORIAL HepG2 Assay for human Paired Box 6 (PAX6) (AID 2282956). The following applies: HepG2 CIS-FACTORIAL PAX6 reporter transcription, RNA readout; actives raise or lower the signal. A digest of the protocol:
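Transient MRTU transfection of HepG2 → compound exposure 24 h → TriZol RNA, oligo(dT) RT → PCR, 6-FAM primer extension, HpaI cut → capillary electrophoresis; activity fitted both directions against DMSO.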

The nature of test [2]: ATG_PXRE_CIS: Attagene CIS-FACTORIAL HepG2 Assay for human Pregnane X Receptor Element (PXRE) (AID 2282957). The following applies: HepG2 Attagene CIS-FACTORIAL PXRE reporter, mRNA; actives raise or lower the signal. In short, it runs like this:
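HepG2 cells transiently transfected with cis-regulated multiple reporter transcription units; endogenous factor activity measured as reporter mRNA 24 h after dosing. RT-PCR, fluorescent primer extension, HpaI digestion, capillary electrophoresis; bidirectional fit versus DMSO baseline.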

Test [3] in a line: ATG_PPRE_CIS: Attagene CIS-FACTORIAL HepG2 Assay for human Peroxisome Proliferator-activated Response Element (PPRE) (AID 2282958). The following applies: HepG2 PPRE cis-element reporter, Attagene transcription factor profiling; actives raise or lower the signal. A digest of the protocol:
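HepG2 cells are transiently transfected with multiplexed cis-promoter reporter units to report endogenous PPAR activity. After 24 h dosing, reporter mRNA is read by RT-PCR and capillary electrophoresis. Fitting is bidirectional against DMSO.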

The nature of test [4]: ATG_RORE_CIS: Attagene CIS-FACTORIAL HepG2 Assay for human RAR-related Orphan Receptor Element (RORE) (AID 2282959). The following applies: HepG2 Attagene cis-factorial RORE reporter, mRNA; actives raise or lower the signal. A digest of the protocol: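 HepG2 cells carrying transiently transfected cis-regulated reporter units; RORE-driven reporter mRNA quantified 24 h post-dosing by RT-PCR, 6-FAM primer extension, HpaI digestion and capillary electrophoresis. Bidirectional fit versus DMSO.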

Test [5] is described as follows: ATG_Sox_CIS: Attagene CIS-FACTORIAL HepG2 Assay for human SRY-box transcription factor (SOX) (AID 2282960). The following applies: HepG2 Attagene cis-factorial SOX reporter, mRNA; actives raise or lower the signal. In short, it runs like this: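 HepG2 cells transiently transfected with multiple cis-regulated reporter units, then dosed for 24 h. Reporter mRNA quantified by RT-PCR, fluorescent labelling, HpaI digestion and capillary electrophoresis; bidirectional fit versus DMSO.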

For test [6], the target named is Transcription factor Sp1 (Homo sapiens) (UniProt P08047). The experiment in a line: ATG_Sp1_CIS: Attagene CIS-FACTORIAL HepG2 Assay for human Specificity Protein 1 (Sp1) (AID 2282961). The following applies: HepG2 Sp1 cis-reporter transcription, actives raise or lower the signal. In short, it runs like this: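 HepG2 cells transiently transfected with multiplexed cis-regulated reporter constructs, chemical exposure 24 h. Reporter mRNA quantified by RT-PCR with capillary electrophoresis; bidirectional fit relative to DMSO.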
Sequence of Transcription factor Sp1 (Homo sapiens) (P08047 whole entry, looked up): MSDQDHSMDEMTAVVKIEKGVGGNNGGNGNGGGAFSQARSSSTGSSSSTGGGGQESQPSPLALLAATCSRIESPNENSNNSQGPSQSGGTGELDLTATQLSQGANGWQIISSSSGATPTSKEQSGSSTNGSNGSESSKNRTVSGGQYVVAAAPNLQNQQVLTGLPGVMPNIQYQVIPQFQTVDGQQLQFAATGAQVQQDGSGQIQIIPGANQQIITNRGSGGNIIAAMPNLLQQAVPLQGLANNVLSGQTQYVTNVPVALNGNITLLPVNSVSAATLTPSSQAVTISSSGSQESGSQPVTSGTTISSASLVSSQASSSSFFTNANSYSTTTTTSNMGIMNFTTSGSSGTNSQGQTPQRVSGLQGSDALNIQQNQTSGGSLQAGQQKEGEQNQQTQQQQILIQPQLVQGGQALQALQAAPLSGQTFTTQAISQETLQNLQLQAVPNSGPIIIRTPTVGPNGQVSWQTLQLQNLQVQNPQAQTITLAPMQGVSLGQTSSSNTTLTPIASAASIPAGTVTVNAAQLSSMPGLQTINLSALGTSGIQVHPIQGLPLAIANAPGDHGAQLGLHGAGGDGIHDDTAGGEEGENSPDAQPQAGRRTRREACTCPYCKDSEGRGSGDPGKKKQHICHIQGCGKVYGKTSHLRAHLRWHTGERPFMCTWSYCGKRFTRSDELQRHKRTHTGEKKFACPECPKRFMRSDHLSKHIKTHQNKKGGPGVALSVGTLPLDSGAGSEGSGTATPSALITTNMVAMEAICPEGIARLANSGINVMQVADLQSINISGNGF

Test [7] in a line: ATG_SREBP_CIS: Attagene CIS-FACTORIAL HepG2 Assay for human Sterol Regulatory Element Binding (SREBP) (AID 2282962). The following applies: HepG2 Attagene cis-factorial SREBP reporter, mRNA; actives raise or lower the signal. In short, it runs like this:
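Transfected HepG2 (cis-regulated reporter library, endogenous TFs) → compound 24 h → total RNA → oligo(dT) RT → reporter-specific PCR → FAM primer extension, HpaI cut → CE fluorescence. Fit bidirectional vs DMSO.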

For test [8], the target named is Signal transducer and activator of transcription 3 (Homo sapiens) (UniProt P40763). The experiment in a line: ATG_STAT3_CIS: Attagene CIS-FACTORIAL HepG2 Assay for human Signal Transducer and Activator of Transcription 3 (STAT3) (AID 2282963). The following applies: HepG2, Attagene cis-factorial STAT3 reporter transcription; actives raise or lower the signal. A digest of the protocol: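 Transcript-level reporter assay. HepG2 transient MRTU transfection, 24 h exposure, fluorescence detection after RT-PCR and CE; DMSO baseline.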
Sequence of Signal transducer and activator of transcription 3 (Homo sapiens) (P40763 whole entry, looked up): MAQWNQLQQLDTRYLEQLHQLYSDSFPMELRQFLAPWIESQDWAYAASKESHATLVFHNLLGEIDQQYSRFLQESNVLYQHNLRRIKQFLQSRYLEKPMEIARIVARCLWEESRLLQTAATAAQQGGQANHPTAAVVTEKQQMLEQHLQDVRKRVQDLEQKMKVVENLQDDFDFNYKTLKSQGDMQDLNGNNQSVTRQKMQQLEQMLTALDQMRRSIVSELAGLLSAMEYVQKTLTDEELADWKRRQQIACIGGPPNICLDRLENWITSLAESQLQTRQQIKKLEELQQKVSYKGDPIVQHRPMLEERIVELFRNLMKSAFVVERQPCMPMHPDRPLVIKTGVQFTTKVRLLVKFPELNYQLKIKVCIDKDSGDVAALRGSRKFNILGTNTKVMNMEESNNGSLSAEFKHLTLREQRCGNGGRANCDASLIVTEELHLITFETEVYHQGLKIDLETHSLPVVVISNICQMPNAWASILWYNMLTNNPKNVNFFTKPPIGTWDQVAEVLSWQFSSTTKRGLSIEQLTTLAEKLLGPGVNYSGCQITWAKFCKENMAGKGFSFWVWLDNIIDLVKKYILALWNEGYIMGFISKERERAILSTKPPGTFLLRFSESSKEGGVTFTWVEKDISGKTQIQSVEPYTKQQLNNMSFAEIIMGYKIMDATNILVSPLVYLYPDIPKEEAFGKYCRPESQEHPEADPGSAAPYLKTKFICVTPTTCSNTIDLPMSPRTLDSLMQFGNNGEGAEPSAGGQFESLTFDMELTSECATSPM

The nature of test [9]: ATG_TA_CIS: Attagene CIS-FACTORIAL HepG2 Assay for human TA Basal Promoter (AID 2282964). The following applies: HepG2 Attagene CIS-factorial TA basal promoter reporter; actives raise or lower the signal. A digest of the protocol: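 HepG2 cells transiently transfected with multiple reporter units under cis promoter elements, reporting endogenous transcription factor activity; this endpoint tracks the TA basal promoter as background control. Reporter mRNA after 24 h dosing measured by RT-PCR/capillary electrophoresis; bidirectional fits versus DMSO.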

A short description of test [10]: ATG_TCF_b_cat_CIS: Attagene CIS-FACTORIAL HepG2 Assay for human T-Cell-Factor with beta-catenin (TCF/b-cat) (AID 2282965). The following applies: HepG2 TCF/beta-catenin cis-reporter transcription, actives raise or lower the signal. In short, it runs like this:
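HepG2 cells transiently transfected with multiple cis-promoter-regulated reporter transcription units, so endogenous transcription factor activity is measured. Reporter mRNA read 24 hours after dosing by RT-PCR, fluorescent labelling and capillary electrophoresis; bidirectional fitting against DMSO.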

Test [11] can be described thus: ATG_TAL_CIS: Attagene CIS-FACTORIAL HepG2 Assay for human TAL Basal Promoter (AID 2282966).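 Further: background control endpoint measuring basal TAL promoter reporter mRNA not a specific factor.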 The following applies: HepG2 Attagene cis-factorial TAL promoter reporter; actives raise or lower the signal. In short, it runs like this:
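HepG2 cells were transiently transfected with promoter-driven multiplexed reporter units and dosed for 24 h. Reporter mRNA was measured by RT-PCR with capillary electrophoresis fluorescence; bidirectional fits used DMSO as baseline, serving as a background control.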

Test [12] is described as follows: ATG_VDRE_CIS: Attagene CIS-FACTORIAL HepG2 Assay for human Vitamin D Receptor Element (VDRE) (AID 2282968). The following applies: HepG2 VDRE cis-reporter transcription, actives raise or lower the signal. A digest of the protocol: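 RT-PCR/CE readout of reporter mRNA; HepG2, transient transfection, 24 h dosing; DMSO baseline; bidirectional analysis.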
Test [13] deals with Nuclear receptor subfamily 1 group I member 3 (Homo sapiens) (UniProt Q14994). The experiment in a line: ATG_CAR_TRANS: Attagene TRANS-FACTORIAL HepG2 Assay for human Constitutive Androstane Receptor (CAR) (AID 2282969; active means hit-call score of the fitted dose curve at least 0.9, where 1 is the maximum;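 further: activators raise reporter mRNA above DMSO so AC50 marks induction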). The following applies: HepG2 Attagene TRANS-FACTORIAL CAR reporter. In short, it runs like this:
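HepG2 cells transiently transfected with multiplexed GAL4-UAS reporter units expressing chimeric NR-Gal4 proteins; compound exposure 24 h. Reporter mRNA measured by RT-PCR, 6-FAM labelling, HpaI digestion and capillary electrophoresis; gain-of-signal fitted against DMSO baseline.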

The target in test [14] is Estrogen receptor (Homo sapiens) (UniProt P03372). In words: ATG_ERa_TRANS: Attagene TRANS-FACTORIAL HepG2 Assay for human Estrogen Receptor alpha (ERa) (AID 2282970; active means hit-call score of the fitted dose curve at least 0.9, where 1 is the maximum). The following applies: HepG2 Attagene TRANS ERa GAL4 reporter, mRNA. In short, it runs like this:
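HepG2 cells transiently transfected with multiplexed GAL4-UAS reporter units; ERa activity read via exogenous chimeric NR-Gal4 protein. After 24 hour compound exposure, reporter mRNA measured by RT-PCR with 6-FAM labelling and capillary electrophoresis; gain-of-signal fitted relative to DMSO.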

A short description of test [15]: ATG_TGFb_CIS: Attagene CIS-FACTORIAL HepG2 Assay for human Transforming Growth Factor (TGF) (AID 2282967). The following applies: HepG2 Attagene CIS TGFb reporter, mRNA transcription; actives raise or lower the signal. A digest of the protocol:
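HepG2 cells transiently transfected with cis-promoter-driven multiple reporter units measure endogenous TF activity; reporter mRNA quantified at 24 h by RT-PCR, FAM labeling, HpaI digestion and capillary electrophoresis. Bidirectional fit vs DMSO.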

Test [16] deals with X-box-binding protein 1 (Homo sapiens) (UniProt P17861). In words: ATG_Xbp1_CIS: Attagene CIS-FACTORIAL HepG2 Assay for human X-box Binding Protein 1 (XBP1) (AID 2282972). The following applies: HepG2 XBP1 cis-element reporter, Attagene multiplex; actives raise or lower the signal. A digest of the protocol:
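HepG2, transient MRTU transfection (cis-promoter driven), 24 h compound exposure. Total RNA → oligo(dT) RT → PCR → 6-FAM labeling → HpaI cut → CE. Bidirectional fit vs DMSO.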

Test [17] in a line: ATG_GAL4_TRANS: Attagene TRANS-FACTORIAL HepG2 Assay for GAL4 (Internal Marker) (AID 2282976; active means hit-call score of the fitted dose curve at least 0.9, where 1 is the maximum). The following applies: HepG2 Attagene TRANS GAL4 internal marker reporter. A digest of the protocol:
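HepG2 cells transiently transfected with multiplexed GAL4-UAS reporter constructs were dosed for 24 h. Reporter mRNA was measured by RT-PCR, 6-FAM primer extension, HpaI digestion and capillary electrophoresis, and gain of signal was fitted relative to DMSO.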

Inconclusive results are not listed. Active and inactive are the calls of the source. How the source made its calls, unless noted: active means hit-call score of the fitted dose curve at least 0.9, where 1 is the maximum; inactive means score below 0.9.

Broadly, the AC50 is the midpoint of the concentration-response curve, whichever way the signal moves.

Sequence of Nuclear receptor subfamily 1 group I member 3 (Homo sapiens) (Q14994 whole entry, looked up, the tested form may be a part): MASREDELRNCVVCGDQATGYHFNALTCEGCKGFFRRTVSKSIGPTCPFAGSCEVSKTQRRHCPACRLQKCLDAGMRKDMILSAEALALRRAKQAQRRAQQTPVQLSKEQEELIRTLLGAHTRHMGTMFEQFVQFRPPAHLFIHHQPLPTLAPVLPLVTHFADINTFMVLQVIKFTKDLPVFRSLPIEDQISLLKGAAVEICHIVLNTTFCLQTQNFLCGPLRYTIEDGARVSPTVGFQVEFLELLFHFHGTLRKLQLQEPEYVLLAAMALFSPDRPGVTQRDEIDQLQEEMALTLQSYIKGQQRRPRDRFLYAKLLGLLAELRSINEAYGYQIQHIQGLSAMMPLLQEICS
Sequence of Paired box protein Pax-6 (Homo sapiens) (P26367 whole entry, looked up): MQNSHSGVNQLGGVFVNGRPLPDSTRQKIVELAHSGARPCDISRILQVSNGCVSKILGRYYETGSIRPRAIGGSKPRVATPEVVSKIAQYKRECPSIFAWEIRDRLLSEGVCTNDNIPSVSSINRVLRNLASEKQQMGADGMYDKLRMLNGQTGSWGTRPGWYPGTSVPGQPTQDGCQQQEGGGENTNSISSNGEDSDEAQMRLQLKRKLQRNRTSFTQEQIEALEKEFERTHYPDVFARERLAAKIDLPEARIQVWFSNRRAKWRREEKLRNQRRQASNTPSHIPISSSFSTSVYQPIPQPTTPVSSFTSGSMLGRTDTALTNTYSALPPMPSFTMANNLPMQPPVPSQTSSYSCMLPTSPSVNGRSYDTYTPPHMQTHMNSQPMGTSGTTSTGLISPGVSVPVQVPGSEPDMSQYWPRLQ
Sequence of X-box-binding protein 1 (Homo sapiens) (P17861 whole entry, looked up): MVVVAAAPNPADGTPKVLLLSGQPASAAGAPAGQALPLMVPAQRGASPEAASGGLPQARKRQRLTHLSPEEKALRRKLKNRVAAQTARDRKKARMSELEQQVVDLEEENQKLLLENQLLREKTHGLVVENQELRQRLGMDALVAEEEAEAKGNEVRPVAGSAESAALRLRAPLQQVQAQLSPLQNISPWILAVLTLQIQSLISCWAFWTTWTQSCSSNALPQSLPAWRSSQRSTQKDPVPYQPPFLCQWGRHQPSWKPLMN
Sequence of Estrogen receptor (Homo sapiens) (P03372 whole entry, looked up, the tested form may be a part): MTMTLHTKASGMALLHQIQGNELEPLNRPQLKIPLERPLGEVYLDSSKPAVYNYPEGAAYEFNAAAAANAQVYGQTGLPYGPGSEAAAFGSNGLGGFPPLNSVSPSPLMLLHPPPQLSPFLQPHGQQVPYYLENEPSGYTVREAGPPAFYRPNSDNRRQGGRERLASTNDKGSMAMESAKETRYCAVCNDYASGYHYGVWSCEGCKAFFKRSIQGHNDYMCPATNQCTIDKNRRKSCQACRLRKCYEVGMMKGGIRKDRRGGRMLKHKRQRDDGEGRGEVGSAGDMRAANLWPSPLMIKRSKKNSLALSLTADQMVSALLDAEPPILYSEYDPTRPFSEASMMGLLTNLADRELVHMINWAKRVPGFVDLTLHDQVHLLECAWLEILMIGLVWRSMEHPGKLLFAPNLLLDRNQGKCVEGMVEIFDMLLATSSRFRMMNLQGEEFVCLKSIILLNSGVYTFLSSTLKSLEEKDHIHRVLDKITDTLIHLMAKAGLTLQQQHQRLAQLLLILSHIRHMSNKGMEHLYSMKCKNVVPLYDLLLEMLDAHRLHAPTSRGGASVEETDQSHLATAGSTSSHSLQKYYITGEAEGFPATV

Regarding `CN(C)CCCN`, the outcome in test [1], in [2], in test [3], in test [4], in [5] and in test [6] was inactive. Also, the outcome in test [7], in [8], in [9], in test [10], in test [11] and in test [12] was inactive. Moreover, the compound was classed as inactive in [13] and in [14].

On to `O=C(Cl)c1cccc(C(=O)Cl)c1`, for which the outcome in [1], in test [3], in test [4], in [5], in test [6] and in test [7] was inactive. Also, the result in test [8], in [9], in test [10], in test [11], in [15] and in test [12] was inactive. Besides, the compound was called inactive in test [16] and in test [17]. Further, the AC50 in [2] is 27.5 µM (active).

For the compound `O=C(O)c1cn(C2CC2)c2cc(N3CCNCC3)c(F)cc2c1=O`, the outcome in test [1], in test [2], in test [3], in [4], in test [5] and in test [6] was inactive. For the same compound, the outcome in [7], in test [8], in test [9], in test [10], in test [11] and in [15] was inactive. Also, the outcome in [16] was inactive.

For `CCCCCCCCCCCCSC`, the compound was classed as inactive in test [1], in [3], in test [4], in test [5], in [6] and in test [7]. Further, the call in test [8], in test [9], in test [10], in [11], in [15] and in test [13] was inactive. For the same compound, the result in test [16] was inactive. The AC50 in test [2] is 27.3 µM (active).

For `CCCCC(CC)COCCC#N` (centres undefined), the result in test [1], in test [3], in [4], in test [5], in test [6] and in test [7] was inactive. Further, the outcome in test [8], in test [9], in test [10], in test [11], in [15] and in test [13] was inactive. Also, the compound was classed as inactive in test [16]. Moreover, in test [2], the AC50 was 27.9 µM (active).

On to `CC(CC(C)(C)C)CC(C)(C)CC(C)(C)C` (centres undefined), for which the result in test [1], in test [2], in [3], in [4], in test [5] and in test [6] was inactive. Moreover, the outcome in test [7], in [8], in test [9], in test [10], in [11] and in test [15] was inactive. Besides, the call in [13] and in test [16] was inactive.

For the origin of these results see PubChem BioAssay (EPA / NIEHS).
